The record followed here is article PMC5540273 (PLoS ONE, 2017).

Test systems include S6K1; SBK1; SGK2; SGK3; SGK; SIK2; SIK; SLK; SNRK; SRC.
Common to all, as to conditions: concentration: 1 μM, replicates: in singlicate; n = 1
Assay [1] has as its system RPS6KA5(Kin.Dom.2-C-terminal).
Assay [2] concerns T1, RSK1(Kin.Dom.1-N-terminal).
T1 construct: gene RPS6KA1

In assay [3] the test system is T2, RSK1(Kin.Dom.2-C-terminal).
T2 construct: gene RPS6KA1

Assay [4] relates to T3, RSK2(Kin.Dom.1-N-terminal).
T3 construct: gene RPS6KA3

For assay [5], the system named is T4, RSK2(Kin.Dom.2-C-terminal).
T4 construct: gene RPS6KA3

In assay [6] the test system is T5, RSK3(Kin.Dom.1-N-terminal).
T5 construct: gene RPS6KA2

In assay [7] the test system is T6, RSK3(Kin.Dom.2-C-terminal).
T6 construct: gene RPS6KA2

Assay [8] relates to T7, RSK4(Kin.Dom.1-N-terminal).
T7 construct: gene RPS6KA6

For assay [9], the system named is T8, RSK4(Kin.Dom.2-C-terminal).
T8 construct: gene RPS6KA6

A further assay deals with T9, SNARK.
T9 construct: gene NUAK2
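Further: KINOMEscan kinase panel screen.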

On to `O=C(NCCCN1CCCC1=O)c1cnc(NCc2cc(Cl)ccc2Cl)nc1NC1CCNCC1`, for which the “%Inh” value in assay [1] stood at 0%; in assay [2], 100%; in assay [3], 5%; in assay [4], 0%; in [5], 0%; in assay [6], 39%. Further, the “%Inh” value in [7] was 8%; in [8] it was 0%; in [9], 17%; in the assay with S6K1, 26%; with SBK1, 0%; with SGK2, 0%. The “%Inh” value was 0% with SGK3; 0% in the assay on SGK; 0% with SIK2; 7% in the assay with SIK; 14% in the assay with SLK; 0% in the assay on SNARK. In addition, the “%Inh” value in the assay with SNRK and with SRC was 0% throughout.
In the case of `FC(F)(F)c1ccc(-c2cc(-c3c[nH]nc3-c3ccccn3)ccn2)cc1` [GW599550], the “%Inh” value in assay [1] came out at 15%; in [2], 20%; in [3], 7%; in assay [4] it was 0%; in assay [5] it was 2%; in assay [6], 12%. Moreover, the “%Inh” value in assay [7] came out at 5%; in assay [8], 0%; in assay [9], 42%; in the assay with S6K1, 2%; in the assay with SBK1, 8%; with SGK2 it was 9%. The “%Inh” value in the assay on SGK3 is 12%; in the assay with SGK, 0%; with SIK2 it was 0%; in the assay with SIK, 0%; with SLK, 23%; in the assay on SNARK, 10%. Further, the entries for the “%Inh” value with SNRK and with SRC were 100% and 3%, respectively.
Take `CCc1nc(-c2cccc(C)c2)c(-c2ccnc(NC(=O)c3ccccc3)c2)s1`: the “%Inh” value in assay [1] is listed as 1%; in [2], 0%; in assay [3] it was 53%; in assay [4] it was 0%; in assay [5] it was 39%; in assay [6], 0%. The “%Inh” value in assay [7] was determined as 5%; in assay [9] it was 46%; with S6K1, 0%; in the assay on SBK1 it was 5%; in the assay with SGK2, 17%; in the assay with SGK3, 0%. In addition, the “%Inh” value in the assay on SGK is on record as 13%; in the assay on SIK2 it was 0%; in the assay on SIK it was 25%; in the assay with SLK, 0%; in the assay with SNARK, 0%; with SNRK, 19%. Besides, the “%Inh” value in the assay with SRC is 5%.
As for `Cl.Cn1ccc(-c2cccc(Nc3ccnc4cc(-c5nccs5)ccc34)c2)n1` [GW525701], the “%Inh” value worked out at 39% in assay [1]; 0% in [2]; 0% in assay [3]; 8% in assay [4]; 21% in assay [5]; 2% in assay [6]. Also, the “%Inh” value was determined as 13% in assay [7]; 0% in assay [8]; 7% in assay [9]; 0% with S6K1; 0% in the assay on SBK1; 0% in the assay on SGK2. For the same compound, the “%Inh” value in the assay on SGK3 was 14%; with SGK, 0%; in the assay with SIK2, 0%; with SIK, 0%; in the assay on SLK, 42%; with SNARK, 0%. In addition, the “%Inh” value in the assay with SNRK and in the assay with SRC was 0% throughout.
For the compound `CCn1c(-c2ccncc2)nc2cnccc21` [SB-735216], the “%Inh” value in assay [1] is on record as 0%; in assay [2] it was 19%; in assay [3], 16%; in assay [4], 19%; in assay [5], 34%; in assay [6], 8%. The “%Inh” value is reported as 40% in assay [7]; 14% in assay [8]; 39% in assay [9]; 32% in the assay with S6K1; 20% in the assay on SBK1; 19% in the assay with SGK2. The “%Inh” value in the assay on SGK3 is on record as 28%; in the assay on SGK, 5%; in the assay on SIK2, 0%; in the assay on SIK, 19%; with SLK, 8%; with SNARK, 21%. Besides, the “%Inh” value in the assay with SNRK was determined as 17%; in the assay with SRC it was 0%.
As for `CNc1nccc(-c2c(-c3ccc(F)cc3)ncn2C2CCN(C)CC2)n1` [SB-222903], the “%Inh” value in assay [1] is 12%; in [2], 0%; in [3], 32%; in assay [4] it was 5%; in [5], 0%; in assay [6], 0%. In addition, the “%Inh” value in assay [7] is given as 0%; in assay [8], 0%; in assay [9], 73%; in the assay with S6K1, 0%; in the assay on SBK1 it was 0%; with SGK2, 0%. Besides, the “%Inh” value with SGK3 is recorded as 0%; in the assay with SGK, 0%; in the assay on SIK2 it was 17%; with SIK, 0%; in the assay on SLK, 0%; in the assay on SNARK it was 0%. Further, the “%Inh” value in the assay on SNRK and in the assay on SRC was 0% throughout.
As for `Fc1ccc(-c2ncn(CCCNCc3ccccc3)c2-c2ccncc2)cc1`, the “%Inh” value in assay [1] is given as 7%; in assay [2] it was 0%; in [3], 22%; in assay [4] it was 0%; in assay [5], 22%; in [6], 16%. Also, the “%Inh” value is listed as 21% in [7]; 0% in assay [8]; 31% in assay [9]; 19% in the assay on S6K1; 0% in the assay with SBK1; 19% with SGK2. The “%Inh” value in the assay with SGK3 is reported as 0%; in the assay with SGK, 30%; in the assay with SIK2, 0%; with SIK, 9%; in the assay on SLK, 35%; with SNARK it was 5%. The “%Inh” value in the assay with SNRK was 5%; in the assay with SRC, 24%.
With `COc1ccc(Nc2nccc(N3CCC(NC(=O)Nc4ccc5c(c4)OCO5)C3)n2)cc1` (stereo not shown) [GSK1379745], the “%Inh” value in assay [1] was determined as 0%; in [2] it was 0%; in assay [3], 8%; in assay [4], 10%; in assay [5] it was 0%; in [6], 17%. Also, the “%Inh” value is 19% in assay [7]; 0% in assay [8]; 41% in assay [9]; 0% with S6K1; 21% with SBK1; 6% with SGK2. Moreover, the “%Inh” value in the assay with SGK3 is 6%; with SGK, 1%; in the assay with SIK2, 0%; with SIK it was 6%; in the assay with SLK, 27%; in the assay with SNARK it was 8%. The “%Inh” value in the assay on SNRK came out at 0%; in the assay on SRC, 22%.
Turning to `CSc1nn2c(=O)cc(N3CCOCC3)nc2n1Cc1cccc(Cl)c1Cl` [GSK2347225], the “%Inh” value in assay [1] is given as 8%; in assay [2], 18%; in assay [3], 15%; in assay [4] it was 0%; in [5] it was 0%; in [6], 10%. Moreover, the “%Inh” value in [7] is recorded as 0%; in [8], 0%; in assay [9], 9%; with S6K1, 0%; in the assay with SBK1, 6%; with SGK2, 8%. The “%Inh” value with SGK3 came to 1%; in the assay on SGK it was 0%; with SIK2, 72%; in the assay on SIK it was 13%; in the assay on SLK it was 18%; with SNARK it was 8%. Also, the “%Inh” value amounted to 0% in the assay with SNRK and 26% in the assay with SRC.
`CS(=O)(=O)CCNCc1nc(-c2ccc3ncnc(Nc4ccc(OCc5cccc(F)c5)c(Cl)c4)c3c2)cs1.Cl` [GW583340]: the “%Inh” value in assay [1] is reported as 9%; in assay [2], 22%; in assay [3] it was 10%; in assay [4], 0%; in assay [5], 0%; in assay [6] it was 0%. Besides, the “%Inh” value amounted to 11% in [7]; 0% in [8]; 25% in [9]; 6% in the assay with S6K1; 0% with SBK1; 0% in the assay on SGK2. Further, the “%Inh” value in the assay on SGK3 is 0%; in the assay on SGK it was 0%; in the assay on SIK2 it was 0%; in the assay on SIK, 0%; in the assay on SLK, 20%; with SNARK it was 0%. The “%Inh” value with SNRK and with SRC was 0% throughout.
